{"source": "PubChem BioAssay (Tox21)", "note": "Inconclusive results are not listed. A number with no mark means an inactive call. Calls of active or inactive are those of the source. Unless noted, the call rests on the fitted dose curve; in most records, active means well fitted cell-killing curve with a large enough effect in the repeat runs; inconclusive means weak or mixed curves; inactive means no such curve, though single readings can be large or run the other way. On the % scale 0 is the no-effect control and ±100 the full control effect.", "data": [{"tested_on": "not listed separately", "test": "qHTS assay to identify small molecule agonists of the peroxisome proliferator-activated receptor delta (PPARd) signaling pathway - cell viability counter screen (AID 743211); further: nearly all actives have a fitted effect of over 55% in size; further: potency means the concentration at half of the fitted maximal effect", "conditions": "PPARd-bla HEK293H viability, CellTiter-Glo luminescence, 17 h; series mostly up to 62.6 µM; activity change, negative = cytotoxicity: at the top concentration", "outline": "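Luminescent ATP viability assay (CellTiter-Glo, 30 min RT) in UAS-bla HEK293H cells carrying the PPAR delta reporter construct, 3000 cells/well, after a 17 h compound treatment at 37 C.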", "values": [{"smiles": "C1COCO1", "activity change, negative = cytotoxicity": "4.26%"}, {"smiles": "O=S1OCCO1", "activity change, negative = cytotoxicity": "7.24% [at 81.1 µM]"}, {"smiles": "CNCCCC1c2ccccc2C=Cc2ccccc21", "Potency": "10.6 µM (active)"}, {"smiles": "NC(=O)Cn1c(=O)cc(CCN2CCN(c3nccc4sccc34)CC2)c2ccc(F)cc21", "activity change, negative = cytotoxicity": "-10.6%"}, {"smiles": "O=C(N/N=C/c1ccc([N+](=O)[O-])o1)c1ccc(O)cc1", "activity change, negative = cytotoxicity": "-10%"}, {"smiles": "CC(=O)Nc1ccccc1C", "activity change, negative = cytotoxicity": "0.4% [at 81.1 µM]"}, {"smiles": "Cc1cc(C(=C2C=CC(=Nc3ccc(S(=O)(=O)O)cc3S(=O)(=O)O)C=C2)c2ccc(Nc3ccc(S(=O)(=O)O)cc3)cc2)ccc1N", "activity change, negative = cytotoxicity": "-8.56%"}, {"smiles": "CCCCC(CC)C(=O)OCCOCCOCCOCCOC(=O)C(CC)CCCC", "note": "(stereo not drawn)", "activity change, negative = cytotoxicity": "4.72%"}, {"smiles": "CN1CCN(CCCN2c3ccccc3Sc3ccc(S(=O)(=O)N(C)C)cc32)CC1", "Potency": "26.6 µM (active)"}, {"smiles": "CCCCN(CCCC)CCCOC(=O)c1ccc(N)cc1", "activity change, negative = cytotoxicity": "-9.45%"}, {"smiles": "O=C(CCCCCCCCC#CI)Oc1ccccc1", "activity change, negative = cytotoxicity": "3.8%"}, {"smiles": "CN(C(=O)C(Cl)Cl)c1ccc(OC(=O)c2ccco2)cc1", "activity change, negative = cytotoxicity": "7.46%"}, {"smiles": "CC1CN(c2cc3c(cc2F)c(=O)c(C(=O)O)cn3-c2ccc(F)cc2F)CCN1", "note": "(stereo not drawn)", "activity change, negative = cytotoxicity": "-0.433% [at 5.95 µM]"}, {"smiles": "CCC(C(=O)OCCOCCN(CC)CC)c1ccccc1", "note": "(stereo not drawn)", "activity change, negative = cytotoxicity": "-1.11%"}, {"smiles": "C[C@@H]1C[C@H]2[C@@H]3CCC4=CC(=O)C=C[C@]4(C)[C@@]3(F)[C@@H](O)C[C@]2(C)[C@@]1(O)C(=O)CO", "activity change, negative = cytotoxicity": "7.88% [at 81.1 µM]"}, {"smiles": "CCCCCCCCCCCC(=O)[O][Sn]([CH2]CCC)([CH2]CCC)[O]C(=O)CCCCCCCCCCC", "activity change, negative = cytotoxicity": "-0.308%"}, {"smiles": "COC(=O)[C@@H]1CC2=CC(=O)CC[C@]2(C)[C@@]23O[C@@H]2C[C@@]2(C)[C@@H](CC[C@@]24CCC(=O)O4)[C@H]13", "activity change, negative = cytotoxicity": "13.7%"}, {"smiles": "CC1CC(O)CC(C)(C)C1", "note": "(stereo not drawn)", "activity change, negative = cytotoxicity": "-14.2%"}, {"smiles": "CCOC(=O)/C=C/C(=O)O", "activity change, negative = cytotoxicity": "-1.32%"}, {"smiles": "CO/N=C1\\CN(c2nc3c(cc2F)c(=O)c(C(=O)O)cn3C2CC2)CC1CN", "note": "(stereo not drawn)", "activity change, negative = cytotoxicity": "-8.73%"}, {"smiles": "C=CC(=O)NCOCC(C)C", "activity change, negative = cytotoxicity": "1.11%"}, {"smiles": "O=C(O)c1c(O)c(-c2ccccc2)nc2ccccc12", "activity change, negative = cytotoxicity": "-15.1%"}, {"smiles": "CC(CCO)CCc1ccccc1", "note": "(stereo not drawn)", "activity change, negative = cytotoxicity": "7.22%"}, {"smiles": "COc1ccc(CCC(=O)c2c(O)cc(O[C@@H]3O[C@H](CO)[C@@H](O)[C@H](O)[C@H]3O[C@@H]3O[C@@H](C)[C@H](O)[C@@H](O)[C@H]3O)cc2O)cc1O", "activity change, negative = cytotoxicity": "-2.15%"}, {"smiles": "COc1ccc(C(=O)c2cccc(O)c2)c(OC)c1", "activity change, negative = cytotoxicity": "-3.12%"}, {"smiles": "N#C/C(=C1/SC[C@@H](c2ccc(Cl)cc2Cl)S1)n1ccnc1", "activity change, negative = cytotoxicity": "-17.8%"}, {"smiles": "Cc1cc(O)c2c(O)c3c(O)cccc3cc2c1", "activity change, negative = cytotoxicity": "-17.9%"}, {"smiles": "CCC(C)(C)C1CCC(O)CC1", "note": "(stereo not drawn)", "activity change, negative = cytotoxicity": "3.97%"}, {"smiles": "Cc1ccccc1N1C(=O)c2cc(S(N)(=O)=O)c(Cl)cc2NC1C", "note": "(stereo not drawn)", "activity change, negative = cytotoxicity": "-1.77%"}, {"smiles": "C/C=C(\\C)C(=O)OCCC(C)CCC=C(C)C", "note": "(stereo not drawn)", "activity change, negative = cytotoxicity": "1.12%"}, {"smiles": "O=C(O)c1cccc(O)c1", "activity change, negative = cytotoxicity": "-1.27% [at 81.1 µM]"}, {"smiles": "CCOC(=O)c1ccccc1C", "activity change, negative = cytotoxicity": "-13.7%"}, {"smiles": "C[N+](C)(C)CCOC(N)=O", "activity change, negative = cytotoxicity": "0.163%"}, {"smiles": "CCCCC(=O)O[C@]1(C(=O)CO)CC[C@H]2[C@@H]3CCC4=CC(=O)CC[C@]4(C)[C@H]3[C@@H](O)C[C@@]21C", "activity change, negative = cytotoxicity": "-0.0574%"}, {"smiles": "C=CCNc1nc(NCC=C)nc(N2CCN(C(c3ccc(F)cc3)c3ccc(F)cc3)CC2)n1", "activity change, negative = cytotoxicity": "-4.63%"}]}, {"molecular_target": "Peroxisome proliferator-activated receptor delta (Homo sapiens) (UniProt Q03181)", "sequence (Q03181 whole entry, looked up)": "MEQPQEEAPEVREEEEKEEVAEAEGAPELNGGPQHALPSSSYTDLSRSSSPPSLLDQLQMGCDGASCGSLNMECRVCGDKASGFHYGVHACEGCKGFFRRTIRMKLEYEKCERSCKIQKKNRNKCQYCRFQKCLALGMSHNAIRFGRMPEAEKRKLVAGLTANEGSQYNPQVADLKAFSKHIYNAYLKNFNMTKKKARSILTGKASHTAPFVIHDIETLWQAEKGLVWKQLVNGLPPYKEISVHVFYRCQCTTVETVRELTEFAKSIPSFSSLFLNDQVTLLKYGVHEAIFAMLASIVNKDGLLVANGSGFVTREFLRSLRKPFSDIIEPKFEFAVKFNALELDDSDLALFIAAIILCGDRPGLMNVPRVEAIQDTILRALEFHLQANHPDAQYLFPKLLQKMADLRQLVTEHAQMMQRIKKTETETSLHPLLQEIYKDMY", "test": "qHTS assay to identify small molecule agonists of the peroxisome proliferator-activated receptor delta (PPARd) signaling pathway (AID 743212; calls by dose curve)", "conditions": "HEK293H PPARd-UAS-bla, beta-lactamase FRET ratio, 17 h; series mostly up to 62.6 µM; activation: at the top concentration", "outline": "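Tox21 library screened in GeneBLAzer PPARd UAS-bla HEK293H cells. After compound treatment at 37 C, a FRET-based beta-lactamase substrate was applied for 2 h and fluorescence recorded.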", "units": {"activation": "%"}, "values": [{"smiles": "O=C(CCCN1CCC(O)(c2ccc(Br)cc2)CC1)c1ccc(F)cc1", "activation": -5.47}, {"smiles": "CCOC(=N)CC(=O)OCC", "activation": -0.161}, {"smiles": "C[N+](C)(C)CCOC(N)=O", "activation": 3.59}, {"smiles": "CCCCC(=O)O[C@]1(C(=O)CO)CC[C@H]2[C@@H]3CCC4=CC(=O)CC[C@]4(C)[C@H]3[C@@H](O)C[C@@]21C", "activation": -1.47}, {"smiles": "C=CCNc1nc(NCC=C)nc(N2CCN(C(c3ccc(F)cc3)c3ccc(F)cc3)CC2)n1", "activation": 0.629}]}, {"tested_on": "not listed separately", "test": "qHTS assay to identify small molecule antagonists of the peroxisome proliferator-activated receptor delta (PPARd) signaling pathway - cell viability counter screen (AID 743213); further: nearly all actives have a fitted effect of over 50% in size; further: potency means the concentration at half of the fitted maximal effect", "conditions": "PPARd-bla HEK293H viability, CellTiter-Glo luminescence, 17 h; series mostly up to 62 µM; viability change, negative = cytotoxic: at the top concentration", "outline": "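In this counter screen, HEK293H cells carrying a UAS-beta-lactamase reporter are co-treated with test compounds and 300 nM L165041 (final) for 17 h at 37 C; cell viability is quantified by CellTiter-Glo luminescence.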", "values": [{"smiles": "C1COCO1", "viability change, negative = cytotoxic": "-2.75%"}, {"smiles": "O=S1OCCO1", "viability change, negative = cytotoxic": "-3.84% [at 80.4 µM]"}, {"smiles": "CNCCCC1c2ccccc2C=Cc2ccccc21", "Potency": "23.7 µM (active)"}, {"smiles": "NC(=O)Cn1c(=O)cc(CCN2CCN(c3nccc4sccc34)CC2)c2ccc(F)cc21", "viability change, negative = cytotoxic": "-23.9%"}, {"smiles": "O=C(N/N=C/c1ccc([N+](=O)[O-])o1)c1ccc(O)cc1", "viability change, negative = cytotoxic": "-2.94%"}, {"smiles": "O=C(CCCN1CCC(O)(c2ccc(Br)cc2)CC1)c1ccc(F)cc1", "viability change, negative = cytotoxic": "-2.74%"}, {"smiles": "CCOC(=N)CC(=O)OCC", "viability change, negative = cytotoxic": "0.0378%"}, {"smiles": "CCCCC(CC)C(=O)OCCOCCOCCOCCOC(=O)C(CC)CCCC", "note": "(stereo not drawn)", "viability change, negative = cytotoxic": "7.72%"}, {"smiles": "CN1CCN(CCCN2c3ccccc3Sc3ccc(S(=O)(=O)N(C)C)cc32)CC1", "Potency": "26.6 µM (active)"}, {"smiles": "CCCCN(CCCC)CCCOC(=O)c1ccc(N)cc1", "viability change, negative = cytotoxic": "1.39%"}, {"smiles": "O=C(CCCCCCCCC#CI)Oc1ccccc1", "viability change, negative = cytotoxic": "1.52%"}, {"smiles": "CSc1ccc(Oc2ccc(S(N)(=O)=O)cc2CN(C)C)cc1C", "viability change, negative = cytotoxic": "-27.2%"}, {"smiles": "CN(C(=O)C(Cl)Cl)c1ccc(OC(=O)c2ccco2)cc1", "viability change, negative = cytotoxic": "-23%"}, {"smiles": "CC1CN(c2cc3c(cc2F)c(=O)c(C(=O)O)cn3-c2ccc(F)cc2F)CCN1", "note": "(stereo not drawn)", "viability change, negative = cytotoxic": "12.1% [at 6.26 µM]"}, {"smiles": "C[C@@H]1C[C@H]2[C@@H]3CCC4=CC(=O)C=C[C@]4(C)[C@@]3(F)[C@@H](O)C[C@]2(C)[C@@]1(O)C(=O)CO", "viability change, negative = cytotoxic": "-19.7% [at 80.4 µM]"}, {"smiles": "CC1CC(O)CC(C)(C)C1", "note": "(stereo not drawn)", "viability change, negative = cytotoxic": "-14%"}, {"smiles": "CCOC(=O)/C=C/C(=O)O", "viability change, negative = cytotoxic": "-3.15%"}, {"smiles": "CO/N=C1\\CN(c2nc3c(cc2F)c(=O)c(C(=O)O)cn3C2CC2)CC1CN", "note": "(stereo not drawn)", "viability change, negative = cytotoxic": "-11.7%"}, {"smiles": "C=CC(=O)NCOCC(C)C", "viability change, negative = cytotoxic": "15.9%"}, {"smiles": "CC(CCO)CCc1ccccc1", "note": "(stereo not drawn)", "viability change, negative = cytotoxic": "3.69%"}, {"smiles": "COc1ccc(CCC(=O)c2c(O)cc(O[C@@H]3O[C@H](CO)[C@@H](O)[C@H](O)[C@H]3O[C@@H]3O[C@@H](C)[C@H](O)[C@@H](O)[C@H]3O)cc2O)cc1O", "viability change, negative = cytotoxic": "-5.39%"}, {"smiles": "COc1ccc(C(=O)c2cccc(O)c2)c(OC)c1", "viability change, negative = cytotoxic": "6.79%"}, {"smiles": "N#C/C(=C1/SC[C@@H](c2ccc(Cl)cc2Cl)S1)n1ccnc1", "viability change, negative = cytotoxic": "-31.4%"}, {"smiles": "CCC(C)(C)C1CCC(O)CC1", "note": "(stereo not drawn)", "viability change, negative = cytotoxic": "16.2%"}, {"smiles": "Cc1ccccc1N1C(=O)c2cc(S(N)(=O)=O)c(Cl)cc2NC1C", "note": "(stereo not drawn)", "viability change, negative = cytotoxic": "4.23%"}, {"smiles": "C/C=C(\\C)C(=O)OCCC(C)CCC=C(C)C", "note": "(stereo not drawn)", "viability change, negative = cytotoxic": "0.976%"}, {"smiles": "CCOC(=O)c1ccccc1C", "viability change, negative = cytotoxic": "12.6%"}, {"smiles": "C=CCNc1nc(NCC=C)nc(N2CCN(C(c3ccc(F)cc3)c3ccc(F)cc3)CC2)n1", "viability change, negative = cytotoxic": "21.1%"}]}]}
